Experimental data taken from the supplement of paper PMC10849652.
About 7,900 targets were measured; listed, in parts, are those with a hit and a random draw of the rest. About 0.6% of all pairs of compound and target were hits. A number with no mark means an inactive call.

Experiments:
Assay in all cases: log2 fold change, soluble protein after heating vs DMSO (PISA); higher = thermal stabilisation; K562 cells, 10 uM, 30 min; active = over 0.2 and 3.5 SD of the protein, either way, in both replicates (recomputed)
[1] = compound: C1COCCN1CCN2C3=CC=CC=C3N=C2NC(=O)C4=CC(=CC=C4)[N+](=O)[O-] [IRAK-1-4 Inhibitor I]
How it was run: (§1)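 Quantification of soluble protein used TMTpro 16plex LC-MS/MS, with channel sums equalised. Samples were the supernatant after 21,000xg for 90 min of pooled aliquots from K562 cells (2×10^6 cells/mL) treated with 10 μM compound for 30 min, heated for 3 min over 48°C-58°C, and extracted in PBS with 0.5% NP-40 at 4°C. Values, from duplicates, describe thermal stability against control samples on a log2 fold-change scale.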

[2] = compound: C=CC(=O)N1CCC[C@@H](n2nc(-c3ccc(Oc4ccccc4)cc3)c3c(N)ncnc32)C1 [ibrutinib]
How it was run: as §1

[3] = compound: CC(=O)c1cnc2ccc(-c3cc(Cl)c(O)c(Cl)c3)nc2c1N[C@H]1CC[C@H](CN(C)C)CC1
How it was run: as §1

[4] = compound: CC(C)(C)Cn1c(N)nc2ccc(-c3[nH]c(C(C)(C)C)nc3-c3ccc(F)cc3)nc21 [ralimetinib]
How it was run: as §1

[5] = compound: CC(C)(O)CC(=O)NCCn1ccc2ncnc(Nc3ccc(Oc4cccc(C(F)(F)F)c4)c(Cl)c3)c21
How it was run: as §1

[6] = compound: CC(C)C1=C2N=C(C=C(N2N=C1)NCC3=CC=CC=C3)NCCCCCCN
How it was run: as §1

[7] = compound: CC(C)C[C@@H](C=O)NC(=O)[C@H](CC(C)C)NC(=O)[C@H](CC(C)C)NC(=O)OCc1ccccc1
How it was run: as §1

[8] = compound: CC(C)N(C[C@H]1O[C@@H](n2cnc3c(N)ncnc32)[C@H](O)[C@@H]1O)[C@H]1C[C@@H](CCc2nc3cc(C(C)(C)C)ccc3[nH]2)C1 [pinometostat]
How it was run: as §1

[9] = compound: CC1=C(C(CC(=O)N1)C2=CC=C(C=C2)C(F)(F)F)C(=O)NC3=C(C=C4C(=C3)C=NN4)F
How it was run: as §1

[10] = compound: CC1=C(C2=C(C=C1)C(=O)C3=CC=CC=C3N2CCCN)C
How it was run: as §1

Sequence of UniProt Q9UNM6 (Q9UNM6 whole entry, looked up): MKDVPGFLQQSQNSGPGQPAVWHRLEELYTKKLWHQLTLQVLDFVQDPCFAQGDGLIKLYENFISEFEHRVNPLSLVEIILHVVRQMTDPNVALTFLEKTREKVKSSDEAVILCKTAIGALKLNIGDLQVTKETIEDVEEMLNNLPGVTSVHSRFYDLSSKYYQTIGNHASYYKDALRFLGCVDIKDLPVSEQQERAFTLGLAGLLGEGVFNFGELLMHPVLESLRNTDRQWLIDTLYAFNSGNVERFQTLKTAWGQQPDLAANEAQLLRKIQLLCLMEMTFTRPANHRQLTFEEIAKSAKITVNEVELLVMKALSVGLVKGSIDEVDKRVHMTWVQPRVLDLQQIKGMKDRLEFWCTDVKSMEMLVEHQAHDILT
Sequence of UniProt Q6WKZ4 (Q6WKZ4 whole entry, looked up): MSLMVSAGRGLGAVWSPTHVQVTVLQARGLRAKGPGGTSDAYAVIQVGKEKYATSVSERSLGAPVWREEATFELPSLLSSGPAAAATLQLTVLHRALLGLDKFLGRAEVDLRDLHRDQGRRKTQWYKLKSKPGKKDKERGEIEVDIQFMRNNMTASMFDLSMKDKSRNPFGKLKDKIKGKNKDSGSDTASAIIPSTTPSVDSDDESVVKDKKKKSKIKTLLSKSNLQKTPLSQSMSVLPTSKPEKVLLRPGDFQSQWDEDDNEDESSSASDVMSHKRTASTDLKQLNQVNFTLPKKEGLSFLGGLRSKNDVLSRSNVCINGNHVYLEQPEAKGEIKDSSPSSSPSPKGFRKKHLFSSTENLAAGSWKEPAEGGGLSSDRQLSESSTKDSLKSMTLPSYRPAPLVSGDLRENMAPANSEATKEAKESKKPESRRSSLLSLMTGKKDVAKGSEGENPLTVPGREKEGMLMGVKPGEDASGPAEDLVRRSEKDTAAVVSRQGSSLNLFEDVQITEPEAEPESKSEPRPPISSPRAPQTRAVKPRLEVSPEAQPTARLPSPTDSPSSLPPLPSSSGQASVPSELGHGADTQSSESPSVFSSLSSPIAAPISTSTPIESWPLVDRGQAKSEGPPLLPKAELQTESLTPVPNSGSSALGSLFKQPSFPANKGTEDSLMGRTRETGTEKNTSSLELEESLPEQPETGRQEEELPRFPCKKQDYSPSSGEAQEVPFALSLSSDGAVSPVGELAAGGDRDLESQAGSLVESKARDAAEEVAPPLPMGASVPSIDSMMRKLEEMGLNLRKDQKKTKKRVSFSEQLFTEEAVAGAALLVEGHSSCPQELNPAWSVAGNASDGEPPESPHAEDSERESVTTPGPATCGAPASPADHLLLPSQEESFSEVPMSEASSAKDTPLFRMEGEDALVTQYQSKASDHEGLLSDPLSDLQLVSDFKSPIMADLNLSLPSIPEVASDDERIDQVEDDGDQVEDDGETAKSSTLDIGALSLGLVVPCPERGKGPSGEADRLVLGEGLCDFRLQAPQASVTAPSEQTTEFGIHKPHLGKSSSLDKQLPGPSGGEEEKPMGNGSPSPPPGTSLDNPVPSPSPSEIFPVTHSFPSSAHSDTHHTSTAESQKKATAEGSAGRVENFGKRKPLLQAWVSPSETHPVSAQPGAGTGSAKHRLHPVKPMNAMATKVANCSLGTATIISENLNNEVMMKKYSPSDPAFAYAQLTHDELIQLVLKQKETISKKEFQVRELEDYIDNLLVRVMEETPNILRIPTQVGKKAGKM
Sequence of UniProt Q86TB9 (Q86TB9 whole entry, looked up): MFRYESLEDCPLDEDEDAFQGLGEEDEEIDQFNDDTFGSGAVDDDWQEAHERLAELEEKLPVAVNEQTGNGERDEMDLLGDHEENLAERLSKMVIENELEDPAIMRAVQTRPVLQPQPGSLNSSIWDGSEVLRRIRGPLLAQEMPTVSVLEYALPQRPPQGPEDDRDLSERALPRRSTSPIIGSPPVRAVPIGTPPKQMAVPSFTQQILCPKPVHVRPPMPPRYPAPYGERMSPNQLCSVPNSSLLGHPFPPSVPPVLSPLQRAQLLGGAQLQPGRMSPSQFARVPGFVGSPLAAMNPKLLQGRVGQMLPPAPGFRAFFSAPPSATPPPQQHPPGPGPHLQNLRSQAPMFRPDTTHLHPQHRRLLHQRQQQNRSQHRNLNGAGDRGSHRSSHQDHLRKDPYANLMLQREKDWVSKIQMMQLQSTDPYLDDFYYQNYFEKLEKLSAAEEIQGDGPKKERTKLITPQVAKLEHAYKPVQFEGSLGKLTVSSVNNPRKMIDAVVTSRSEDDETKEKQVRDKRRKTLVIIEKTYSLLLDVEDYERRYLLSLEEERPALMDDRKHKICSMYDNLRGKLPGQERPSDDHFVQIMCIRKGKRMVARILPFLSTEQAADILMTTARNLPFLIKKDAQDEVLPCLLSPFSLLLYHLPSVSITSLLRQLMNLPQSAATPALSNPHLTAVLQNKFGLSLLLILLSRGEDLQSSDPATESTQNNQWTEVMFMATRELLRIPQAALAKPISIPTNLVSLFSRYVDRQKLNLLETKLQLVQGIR
Sequence of UniProt P27815 (P27815 whole entry, looked up): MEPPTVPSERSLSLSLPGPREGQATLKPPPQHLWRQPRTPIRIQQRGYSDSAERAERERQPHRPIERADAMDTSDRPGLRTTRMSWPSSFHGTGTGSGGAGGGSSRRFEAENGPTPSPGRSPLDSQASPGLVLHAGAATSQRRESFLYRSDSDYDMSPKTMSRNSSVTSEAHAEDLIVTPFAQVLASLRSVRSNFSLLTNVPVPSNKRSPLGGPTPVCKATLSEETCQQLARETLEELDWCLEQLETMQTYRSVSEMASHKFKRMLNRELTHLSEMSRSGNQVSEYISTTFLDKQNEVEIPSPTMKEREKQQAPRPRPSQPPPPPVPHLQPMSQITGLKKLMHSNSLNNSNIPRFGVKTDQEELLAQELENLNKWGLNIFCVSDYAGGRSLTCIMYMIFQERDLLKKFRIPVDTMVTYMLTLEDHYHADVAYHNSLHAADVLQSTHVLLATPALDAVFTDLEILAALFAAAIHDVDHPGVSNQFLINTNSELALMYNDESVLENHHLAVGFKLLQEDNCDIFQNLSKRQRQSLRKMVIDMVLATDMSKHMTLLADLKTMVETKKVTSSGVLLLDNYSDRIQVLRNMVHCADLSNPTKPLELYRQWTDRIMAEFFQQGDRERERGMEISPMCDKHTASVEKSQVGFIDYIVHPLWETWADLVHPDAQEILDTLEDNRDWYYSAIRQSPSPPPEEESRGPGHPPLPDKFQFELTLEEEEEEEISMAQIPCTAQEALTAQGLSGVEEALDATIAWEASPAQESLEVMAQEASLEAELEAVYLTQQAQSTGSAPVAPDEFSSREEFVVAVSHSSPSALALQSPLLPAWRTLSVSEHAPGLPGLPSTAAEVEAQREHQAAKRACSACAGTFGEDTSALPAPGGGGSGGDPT
Sequence of UniProt O43164 (O43164 whole entry, looked up): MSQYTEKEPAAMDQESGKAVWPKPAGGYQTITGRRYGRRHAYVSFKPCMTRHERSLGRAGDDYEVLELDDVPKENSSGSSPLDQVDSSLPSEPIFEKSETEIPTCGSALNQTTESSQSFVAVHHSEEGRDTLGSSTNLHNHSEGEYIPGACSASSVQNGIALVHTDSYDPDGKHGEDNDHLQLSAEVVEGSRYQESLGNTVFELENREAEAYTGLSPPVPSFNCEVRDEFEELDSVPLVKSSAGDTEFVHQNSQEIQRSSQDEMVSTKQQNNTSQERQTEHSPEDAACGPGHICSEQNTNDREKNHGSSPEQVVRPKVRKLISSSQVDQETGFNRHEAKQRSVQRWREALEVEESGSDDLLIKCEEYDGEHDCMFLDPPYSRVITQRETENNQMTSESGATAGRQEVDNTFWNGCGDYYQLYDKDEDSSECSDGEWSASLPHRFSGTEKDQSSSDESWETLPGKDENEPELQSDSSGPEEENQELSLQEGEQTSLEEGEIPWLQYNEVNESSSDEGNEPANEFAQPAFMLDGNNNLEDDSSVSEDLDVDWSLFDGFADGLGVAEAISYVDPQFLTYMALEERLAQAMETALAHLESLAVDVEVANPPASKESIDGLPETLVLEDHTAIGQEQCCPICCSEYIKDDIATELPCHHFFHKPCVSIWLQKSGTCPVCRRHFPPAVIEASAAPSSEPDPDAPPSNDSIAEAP
Sequence of UniProt Q8NHP8 (Q8NHP8 whole entry, looked up): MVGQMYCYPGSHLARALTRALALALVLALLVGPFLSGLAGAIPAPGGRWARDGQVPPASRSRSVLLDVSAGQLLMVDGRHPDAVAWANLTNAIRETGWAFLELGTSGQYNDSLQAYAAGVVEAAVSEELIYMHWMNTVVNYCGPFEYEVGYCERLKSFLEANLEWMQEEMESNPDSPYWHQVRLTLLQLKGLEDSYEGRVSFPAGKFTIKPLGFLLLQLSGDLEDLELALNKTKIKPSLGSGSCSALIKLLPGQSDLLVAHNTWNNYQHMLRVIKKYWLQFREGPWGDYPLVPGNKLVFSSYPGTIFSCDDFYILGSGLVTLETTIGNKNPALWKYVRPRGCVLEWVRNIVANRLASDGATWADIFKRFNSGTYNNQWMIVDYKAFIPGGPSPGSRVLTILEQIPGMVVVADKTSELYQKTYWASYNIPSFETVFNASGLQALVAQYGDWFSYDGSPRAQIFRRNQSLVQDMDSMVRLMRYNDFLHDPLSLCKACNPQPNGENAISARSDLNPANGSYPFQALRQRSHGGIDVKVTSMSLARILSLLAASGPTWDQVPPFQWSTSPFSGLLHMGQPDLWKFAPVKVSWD
Sequence of UniProt P10644 (P10644 whole entry, looked up): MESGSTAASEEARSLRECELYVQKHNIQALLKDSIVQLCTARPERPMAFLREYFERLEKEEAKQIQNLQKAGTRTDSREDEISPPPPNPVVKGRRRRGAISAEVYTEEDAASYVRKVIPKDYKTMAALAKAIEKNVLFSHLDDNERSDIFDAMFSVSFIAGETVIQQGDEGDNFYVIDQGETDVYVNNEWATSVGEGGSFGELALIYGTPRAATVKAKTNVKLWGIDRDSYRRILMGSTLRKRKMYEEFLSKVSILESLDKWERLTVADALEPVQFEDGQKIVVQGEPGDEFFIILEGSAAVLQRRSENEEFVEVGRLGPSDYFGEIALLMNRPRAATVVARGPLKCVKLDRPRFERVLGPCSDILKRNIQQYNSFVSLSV

Target | log2 fold change [1] | log2 fold change [2] | log2 fold change [3] | log2 fold change [4] | log2 fold change [5] | log2 fold change [6] | log2 fold change [7] | log2 fold change [8] | log2 fold change [9] | log2 fold change [10]
PSMC2 (UniProt P35998) | -0.024 | -0.009 | 0.079 | 0.046 | 0.011 | 0.053 | -0.183 | 0.033 | 0.039 | -0.039
PRKAR1A (UniProt P10644) | -0.068 | 0.035 | -0.049 | 0.268 | 0.041 | -0.149 | 0.041 | 0.131 | -0.084 | -0.127
PTMA (UniProt P06454) | 0.034 | 0.049 | 0.127 | 0.251 | -0.133 | 0.085 | -0.289 | -0.092 | 0.063 | -0.021
PRKAB1 (UniProt Q9Y478) | 0.015 | -0.02 | -0.184 | 0.022 | -0.069 | -0.006 | -0.041 | -0.048 | 0.036 | 0.015
PRPF4B (UniProt Q13523) | -0.126 | -0.015 | -0.263 | -0.001 | 0.138 | -0.029 | 0.077 | 0.099 | -0.006 | -0.209
PRKCA (UniProt P17252) | 0.012 | -0.02 | -0.595 (active) | -0.039 | -0.02 | -0.035 | 0.104 | -0.015 | 0.011 | 0.064
PLSCR1 (UniProt O15162) | -0.003 | 0.002 | -0.025 | -0.046 | 0.047 | 0.031 | -0.036 | -0.015 | -0.011 | 0.031
PCBP2 (UniProt F8VRH0) | 0.118 | 0.057 | -0.092 |  | -0.263 | 0.123 |  | 0.022 | 0.089 | -0.113
PLBD2 (UniProt Q8NHP8) | 0.04 | 0.009 | 0.003 | -0.071 | -0.01 | -0.106 | 0.025 | 0.001 | -0.018 | -0.023
PRMT8 (UniProt Q9NR22) | 0.045 | -0.004 | -0.012 | 0.098 | -0.014 | 0.001 | -0.073 | 0.026 | -0.027 | 0.101
PPIL4 (UniProt Q8WUA2) | -0.102 | 0.013 | -0.27 (active) | 0.101 | 0.04 | -0.114 | -0.065 | 0.055 | 0.002 | 0.066
PCF11 (UniProt O94913) | 0.002 | -0.255 | -0.093 | -0.104 |  |  | -0.083 | -0.058 |  | 
PGK2 (UniProt P07205) | 0.039 | -0.003 | 0.004 | -0.07 | 0.008 |  | 0.063 | -0.032 | 0.096 | -0.037
PDE4A (UniProt P27815) | 0 | 0.249 | 0.077 | -0.056 | 0.106 | 0.029 | 0.04 | 0.019 |  | -0.077
PRKD3 (UniProt O94806) | 0.189 | 0.059 | -2.06 (active) | -0.089 |  | -0.129 | 0.06 | 0.266 |  | 
RAB11FIP1 (UniProt Q6WKZ4) | 0.014 | -0.009 | -0.067 | 0.023 | -0.016 | -0.118 | -0.004 | 0.059 | -0.021 | 0.041
PSMB9 (UniProt P28065) | 0.091 | 0.511 | 0.031 |  | -0.01 | 0.205 |  | 0.069 |  | 
PRKCE (UniProt Q02156) | -0.02 | -0.013 | -0.468 (active) |  | -0.026 | -0.153 |  | -0.051 | -0.059 | -0.009
PI4K2B (UniProt Q8TCG2) | 0.035 | -0.004 | 0.042 | -0.04 |  | -0.131 | -0.017 | 0.053 | 0.135 | 0.003
PATL1 (UniProt Q86TB9) | -0.026 | -0.173 | -0.312 | 0.079 | -0.024 | -0.298 | 0.033 | 0.143 |  | 0.038
PTPMT1 (UniProt Q8WUK0) | 0.018 | -0.05 | -0.131 | -0.144 | -0.083 | -0.579 (active) | 0.052 | 0.013 | 0.043 | -0.057
PIKFYVE (UniProt Q9Y2I7) | -0.032 | -0.097 | -0.07 | -0.002 | -0.145 | -0.256 | 0.063 | 0.006 | 0.034 | 0.012
PUM1 isoform 3 (UniProt Q14671) | 0.004 | 0.02 | -0.097 | 0.013 | -0.022 | -0.059 | 0.02 | 0.023 | 0.006 | 0.063
PSMD13 (UniProt Q9UNM6) | -0.048 | -0.039 | 0.048 | -0.021 | 0 | 0.009 | -0.265 (active) | 0.09 | 0.049 | 0.032
PJA2 (UniProt O43164) | 0.061 | 0.023 | 0.091 | -0.004 | -0.02 | -0.013 | 0.169 | -0.005 | 0.05 | -0.308 (active)
PIP4K2A (UniProt P48426) | 0.115 | -0.03 | 0.749 (active) | -0.068 | -0.108 | 0.074 | 0.018 | -0.067 | -0.118 | -0.02
